{"source": "PubChem BioAssay (NCATS)", "note": "Inconclusive results are not listed. A call without a number means that no potency is given here. The source made the active and inactive calls. The call rests on the fitted dose curve; in most records, active means well fitted activation curve with a large enough effect; inconclusive means small, poorly fitted or top-dose-only effect; inactive means flat fitted curve, though single readings scatter. Potency means the concentration at half of the fitted maximal effect."}
{"target": "Cellular tumor antigen p53 (Homo sapiens) (UniProt P04637)", "sequence (P04637 whole entry, looked up)": "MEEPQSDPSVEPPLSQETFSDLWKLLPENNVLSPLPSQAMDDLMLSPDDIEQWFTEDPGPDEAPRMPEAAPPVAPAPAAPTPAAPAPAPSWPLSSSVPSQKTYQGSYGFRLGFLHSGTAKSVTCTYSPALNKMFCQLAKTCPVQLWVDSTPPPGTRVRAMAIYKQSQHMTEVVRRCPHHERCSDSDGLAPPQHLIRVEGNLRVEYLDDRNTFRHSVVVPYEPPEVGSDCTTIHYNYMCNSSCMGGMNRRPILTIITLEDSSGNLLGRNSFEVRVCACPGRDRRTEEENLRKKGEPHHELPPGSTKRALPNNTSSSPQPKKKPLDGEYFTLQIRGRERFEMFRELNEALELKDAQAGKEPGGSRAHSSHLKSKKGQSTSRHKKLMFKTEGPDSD", "assay": "Primary qHTS for small molecule compounds that upregulate eGFP-tagged delta133p53alpha (in C-terminal) cells. (AID 2060324)", "conditions": "NCI-H358 delta133p53alpha-eGFP (C-terminal tag), GFP fluorescence imaging, 24 h; series mostly up to 57.5 µM", "text": "Assay Development and Screening Technology\nNational Center for Advancing Translational Sciences (NCATS),\nNational Institute of Health (NIH), Rockville, Maryland\nCellular senescence (CS) is one of the hallmarks of aging and age-related diseases. Senescent cells are characterized by an irreversible growth arrest, an increase in senescence-associated beta-galactosidase (SA-beta-gal) activity and p16INK4a expression, an activation of the DNA damage response pathways, and the emergence of a senescence-associated secretory phenotype (SASP).\nDelta133p53alpha, a human/primate-specific p53 protein isoform, delays or inhibits the induction of CS and SASP in various types of human cells, including progeria-derived fibroblasts, primary normal astrocytes, and CD8+ T lymphocytes. Induction of delta133p53alpha with small molecule compounds may provide therapeutic opportunities for inhibition of senescence/SASP-associated pathologies in progeria syndromes, astrocyte-mediated neuroprotection in neurodegenerative diseases, and possibly prevention and treatment of a wider range of senescence- and aging-associated diseases.\nHere we report the development and validation of a cell-based quantitative high throughput screening (qHTS) assay in 1,536-well format. This qHTS assay uses the NCI-H358 cell line with doxycycline-inducible expression of enhanced green fluorescent protein (eGFP)-tagged delta133p53alpha, which allows efficient and highly quantitative measurement of the protein levels.\nPROTOCOL TABLE (as described by Inglese J, Shamu CE and Guy RK. 2007)\nSEQUENCE No. (e.g., 1, 2, 3, etc.); […] (e.g., Cells, Incubation, Reagent, etc.); VALUE; DESCRIPTION.\n1; Cells; 4uL; 800 doxycycline treated cells / well in doxycycline-free media, 1536-well black, clear-bottom low base Aurora microplates.\n2; Compounds; 23 nL; Kalypsis pin tool (Wako) equipped with 1536-well pin heads, 5-azacytidine positive control.\n3; Incubation; 24 hr; 37C, 5% CO2; 95% relative humidity.\n4; Aspiration; 1x; BioTek EL406 washer dispenser (Agilent).\n5; Fixing; 3.5% paraformaldehyde, BioTek EL406 washer dispenser (Agilent).\n6; Washing; 1x PBS; BioTek EL406 washer dispenser (Agilent).\n7; Nuclei staining; 1:1000 dilution of Hoechst 33342 (Thermofisher), BioTek EL406 washer dispenser (Agilent).\n8; Incubation; 20 min; in the dark at room temperature.\n9; Washing; 2x, 1x PBS (ThermoFisher), BioTek EL406 washer dispenser (Agilent).\n10; Reagent; 10 uL; 1x PBS per well, sealed with clear adhesive tape.\n11; Detection; Fluorescence, Acumen eX3 laser scanning cytometer (STP Labtech), GFP filters […].\nNOTES (numbers refer to sequence numbers above).\n1. NCI-H358 cells expressing eGFP-tagged delta133p53alpha were grown in T75 culture flasks and treated with doxycycline for 24h, at 10 ng/ml for eGFP-D133p53a cells (N-terminal cell) and 100 ng/ml for D133p53a-eGFP cells (C-terminal cells). Cells were trypsinized, counted using a Counted 3 Automated Cell Counter (Thermo Fisher), and diluted to a concentration of 200,000 cells/ml. A Multidrop Combi Reagent Dispenser (ThermoFisher) was used to dispense 800 cells/well in […] of doxycycline-free media, into 1536-well black/clear bottom low base plates (AuroraMicroplates).\n2. After plating cells, 23 nl of compound library, DMSO vehicle control or positive control (5-azacytidine) were transferred by Pin Tool (Wako). The plate map layout was the same for each plate: (column 1) non-doxycycline treated cells + DMSO vehicle control; (column 2) doxycycline treated cells + DMSO vehicle control baseline; (column 3) doxycycline treated cells + positive control 57.5 uM final concentration 5-azacytidine; (column 4) doxycycline treated cells + serial dilution of 5-azacytidine, 16-point 1:2 titration spanning 1.8 nM to […] final concentration; (columns 5-48) doxycycline treated cells + titration of library compounds.\n3. Cells were incubated at 37 °C, 5 % CO2, 95% RH with breathable metal lid for 24h.\n4-10. […] […]"}
{"compound": "CC(=O)N[C@H](C(=O)O)C(C)(C)SN=O", "Potency": "inactive"}
{"compound": "CC[C@@]1(O)C(=O)OCc2c1cc1n(c2=O)Cc2cc3c(CN(C)C)c(O)ccc3nc2-1", "Potency": "6.75 µM (active)"}
{"compound": "CNCCC(Oc1ccccc1OC)c1ccccc1", "note": "(stereo not given)", "Potency": "inactive"}
{"compound": "COc1cc(CNC(=O)CCCCCCC(C)C)ccc1O", "Potency": "inactive"}
{"compound": "CCOC(=O)[C@H](CCc1ccccc1)N[C@@H](C)C(=O)N1[C@H](C(=O)O)C[C@H]2CCCC[C@@H]21", "Potency": "inactive"}
{"compound": "N=C(N)SCCN", "Potency": "inactive"}
{"compound": "N[C@@H](CC(=O)O)C(=O)O", "Potency": "inactive"}
{"compound": "CCCC(=O)NCCc1c2n(c3ccc(OC)cc13)CCCc1ccccc1-2", "Potency": "inactive"}
{"compound": "O=C(NCCN1CCOCC1)c1ccc(Cl)cc1", "Potency": "inactive"}
{"compound": "C#CCn1c(=O)c2c(ncn2C)n(C)c1=O", "Potency": "inactive"}
{"compound": "Cc1nn(-c2ccccc2)c(C)c1/C=N/N1CCN(Cc2ccccc2)CC1", "Potency": "inactive"}
{"compound": "COc1ccc2c(c1)CCC1C2CC[C@@]2(C)C1CC[C@@H]2NCCCCCCN1C(=O)C=CC1=O", "note": "(stereo not given in full)", "Potency": "inactive"}
{"compound": "Nc1nc2c(nc(Br)n2C2OC3COP(=O)(O)O[C@@H]3C2O)c(=O)[nH]1", "note": "(stereo not given in full)", "Potency": "inactive"}
{"compound": "C[C@H](NC(=O)/C(C#N)=C/c1ccc(O)c(O)c1)c1ccccc1", "Potency": "inactive"}
{"compound": "Oc1cc(O)c2c(c1)O[C@H](c1ccc(O)c(O)c1)[C@@H](O)C2", "Potency": "inactive"}
{"compound": "O=C1NC(=O)c2c1c(-c1ccccc1)cc1[nH]c3ccc(O)cc3c21", "Potency": "26.9 µM (active)"}
{"compound": "N[C@@H](Cc1ccc(F)cc1)C(=O)O", "Potency": "inactive"}
{"compound": "O=C(CCc1ccc(O)cc1)c1c(O)cc(O)cc1O", "Potency": "inactive"}
{"compound": "Cn1c(=O)c2[nH]c(-c3ccc(S(=O)(=O)O)cc3)nc2n(C)c1=O", "Potency": "inactive"}
{"compound": "Nc1nnc(-c2cccc(Cl)c2Cl)c(N)n1", "Potency": "inactive"}
{"compound": "CCCCOc1cc(CC2CNC(=O)N2)ccc1OC", "note": "(stereo not given)", "Potency": "inactive"}
{"compound": "CC1=NS(=O)(=O)c2cc(Cl)ccc2N1", "Potency": "inactive"}
{"compound": "O=C(O)CCc1nc(-c2ccccc2)c(-c2ccccc2)o1", "Potency": "inactive"}
{"compound": "CC(C)C[C@H](NC(=O)C1OC1C(=O)O)C(=O)NCCCCN=C(N)N", "note": "(stereo not given in full)", "Potency": "inactive"}
{"compound": "COc1cc(C(O)CO)ccc1O", "note": "(stereo not given)", "Potency": "inactive"}
{"compound": "CC(C)(C)NCC(O)c1ccc(O)c(CO)c1", "note": "(stereo not given)", "Potency": "inactive"}
{"compound": "COC(=O)C1=CO[C@@H](O)[C@@H]2C(CO)=CC[C@H]12", "Potency": "inactive"}
{"compound": "CC(=O)C(C)=O", "Potency": "inactive"}
{"compound": "CN1CCc2cccc3c2C1Cc1ccc(O)c(O)c1-3", "note": "(stereo not given)", "Potency": "inactive"}
{"compound": "CC(=O)CCCCn1c(=O)c2c(ncn2C)n(C)c1=O", "Potency": "inactive"}
{"compound": "C[C@@H](NCCc1ccc(O)cc1)[C@@H](O)c1ccc(O)cc1", "Potency": "inactive"}
{"compound": "CC(C)NC[C@H](O)COc1ccc(CC(N)=O)cc1", "Potency": "inactive"}
{"compound": "COc1ccccc1CN[C@@H]1CCCN[C@@H]1c1ccccc1", "Potency": "inactive"}
{"compound": "CC(C)NCC(O)COc1ccc(COCCOC(C)C)cc1", "note": "(stereo not given)", "Potency": "inactive"}
{"compound": "O=c1ccc2c(OCCCCc3ccccc3)c3ccoc3cc2o1", "Potency": "inactive"}
{"compound": "NC1C=CC=C(C(=O)O)C1", "note": "(stereo not given)", "Potency": "inactive"}
{"compound": "O=c1cc(-c2ccccc2)oc2c(O)c(O)ccc12", "Potency": "inactive"}
{"compound": "Cn1c(=O)c2c(nc(/C=C/c3cccc(Cl)c3)n2C)n(C)c1=O", "Potency": "inactive"}
{"compound": "Nc1c2c(nc3ccccc13)CCCC2O", "note": "(stereo not given)", "Potency": "inactive"}
{"compound": "COc1ccc2[nH]cc(CCNC(C)=O)c2c1", "Potency": "inactive"}
